# A selection: hits, their analogues and other compounds. The true share with any hit is near 2.8%.
# POLI inh = DNA polymerase iota (human) inhibition; Q9UNA4; Pol iota fluorescent replication assay, 10 min; Potency, µM (titrated, usually from 115 µM), for the others: at the top dose activity, negative = inhibition, hits mostly inhibitors; 390,000 tested, 1% active; also: potency is read from the fitted curve at half-maximal effect
#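 Pol iota at 10 nM preincubated 15 min with compounds at room temperature; reaction started with fluorescent substrate, 50 nM final. Fluorescence read kinetically at 0 and 10 min; buffer-only wells as negative control.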
# FEN1 inh = blocks human flap endonuclease 1; 390,000 tested, 0.35% active; P39748; Recombinant FEN1 flap cleavage, fluorescence, 15 min; Potency, µM (series often up to 114 µM), inactives show top-dose activity change, negative = inhibition, actives largely listed as inhibitors; AID 588795; also: potency is read from the fitted curve at half-maximal effect; % is scaled to controls: 0 for no effect and ±100 for the full control effect; nearly all actives have a fitted effect of over 65% in size
#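 FEN1 at 10 nM, compound pretreatment for 15 min (room temperature), 50 nM final substrate to initiate; endpoint reads at 0 and 15 min; DMSO-only plates used as vehicle background.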
# Pol beta inh = DNA polymerase beta (human) inhibition; P06746; Pol beta primer extension/strand displacement, fluorescence kinetic; Potency, µM (titrated, usually from 114 µM), for the others: at the top dose activity change, negative = inhibition, hits mostly inhibitors; 340,000 tested, 1.3% active; also: potency is read from the fitted curve at half-maximal effect; % is scaled to controls: 0 for no effect and ±100 for the full control effect
#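 Enzyme-only controls used 10 nM Pol beta; buffer lacking enzyme served as negative control. Compound preincubated 15 min, then 50 nM substrate added; 0 and 10 min reads at room temperature.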
# POLH inh = inhibitors of human DNA polymerase eta; 390,000 tested, 1.2% active; recombinant Pol eta, fluorescent DNA replication assay; Potency, µM (highest dose often 114 µM), inactives show at the top dose activity change, negative = inhibition, hits mostly inhibitors; also: potency is read from the fitted curve at half-maximal effect; % is scaled to controls: 0 for no effect and ±100 for the full control effect
# Target sequence (Q9Y253 whole entry, looked up): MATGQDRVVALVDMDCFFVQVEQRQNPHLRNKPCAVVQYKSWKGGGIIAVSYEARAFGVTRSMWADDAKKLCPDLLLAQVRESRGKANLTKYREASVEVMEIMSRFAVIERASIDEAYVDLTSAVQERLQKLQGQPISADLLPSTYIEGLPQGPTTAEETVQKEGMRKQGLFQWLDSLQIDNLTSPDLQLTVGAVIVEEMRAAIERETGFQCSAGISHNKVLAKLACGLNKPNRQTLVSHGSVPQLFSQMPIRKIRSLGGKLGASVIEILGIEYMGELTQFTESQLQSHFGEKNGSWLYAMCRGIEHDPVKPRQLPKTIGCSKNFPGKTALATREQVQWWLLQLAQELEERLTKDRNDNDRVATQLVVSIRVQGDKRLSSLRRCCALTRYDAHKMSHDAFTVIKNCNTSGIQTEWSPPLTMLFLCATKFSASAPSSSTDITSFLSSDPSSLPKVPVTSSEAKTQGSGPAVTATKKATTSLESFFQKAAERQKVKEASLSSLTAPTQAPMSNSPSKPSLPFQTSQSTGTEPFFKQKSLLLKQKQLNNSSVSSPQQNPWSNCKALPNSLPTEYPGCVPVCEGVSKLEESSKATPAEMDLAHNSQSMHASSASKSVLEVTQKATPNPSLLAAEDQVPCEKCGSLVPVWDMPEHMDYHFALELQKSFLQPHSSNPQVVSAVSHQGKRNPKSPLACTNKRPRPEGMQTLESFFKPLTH
#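 Pol eta (10 nM) was preincubated with compounds for 15 min at room temperature, after which fluorescent replication substrate (50 nM final) was added to start the reaction. Fluorescence was read kinetically at 0 and 10 min.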
# Pol kappa inh = DNA polymerase kappa (human) inhibition; purified Pol kappa, fluorescent DNA synthesis assay, 10 min; Q9UBT6; 400,000 tested, 0.53% active; Potency, µM (series often up to 107 µM), for the others: at the top dose activity, negative = inhibition, hits mostly inhibitors; also: potency is read from the fitted curve at half-maximal effect; % is scaled to controls: 0 for no effect and ±100 for the full control effect
#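 Kinetic fluorescence readout at 0 and 10 min followed reaction start with substrate at 50 nM final. Beforehand, enzyme (10 nM Pol kappa) stood 15 min with compound at room temperature; buffer-only wells were negative controls.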
# PI5P4K alpha inh = blocks human PI5P4K alpha kinase activity; P48426; PI5P4Kalpha enzyme, ADP-Glo luminescence, 60 min; hits give low values; max response, %; 330,000 tested, 1.2% active; AID 652105; active = max response of -50% or lower; inconclusive = between -30% and -50%; inactive = -30% or higher; also: value at the top dose of about 77 µM; % is scaled to controls: 0 for no effect and ±100 for the full control effect
#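 Human PI5P4Kalpha with substrate in 0.038 M HEPES pH 7.4, 0.28 mM EGTA, 0.1% CHAPS, 5% DMSO; reaction started with 5 microM ATP (final), 60 min at room temperature. ADP formed read by ADP-Glo luminescence.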
# * = called active by the depositor; ? = inconclusive; · = no result shown; [ ] = dose if it differs, or a comment. Unless noted, calls follow the shape of the dose curve; as a rule, active = well fitted curve in the direction sought with a large enough effect; inconclusive = small, poorly fitted or top-dose-only effect, or another doubt; inactive = no such curve, though single readings can be large; an effect the other way counts as inactive or inconclusive.
SMILES,POLI inh,FEN1 inh,Pol beta inh,POLH inh,Pol kappa inh,PI5P4K alpha inh
Cc1nnc(C)n1/N=C/c1ccc(-c2ccccc2Cl)o1,129%,-4%,60%,-12%,-2%,2
COc1cc(/C=C/C(=O)O)cc(S(=O)(=O)Nc2ccc3c(c2)OCO3)c1OC,50%,6%,16%,-12%,14%,-53*
Cc1ccc(C)c(NC(=O)CCC(=O)N2CCOc3ccccc32)c1,29%,4%,3%,-20%,-4%,-6
CCC(C)NC(=O)Cn1ccc2cc(S(=O)(=O)N3CCCCC3)ccc21 (stereo unspecified),13%,2%,2%,9%,-13%[60.1 µM],·
CC1CC1C(=O)OCC(=O)Nc1ncc(Cl)cc1Cl (stereo unspecified),14µM*,-13%,·,28µM*,?,?
O=C(O)CN1C(=O)/C(=C\c2ccccc2OCc2ccccc2)SC1=S,·,·,·,79µM*,·,-15
COc1cc2sc3cc(NCc4ccc5c(c4)OCO5)ccc3c(=O)c2cc1OC,0%,?,·,-12%,-9%,1
CC(C)Oc1ccc(C(=O)N/N=C/c2ccc(-c3ccc(S(=O)(=O)Nc4ncccn4)cc3)o2)cc1,?,79µM*,1%,2.8µM*,45µM*,?
CC(=O)O[C@H]1[C@H](C)OC=C[C@@H]1OC(C)=O,-19%,21%,17%,-7%,2%,-3
Cc1nnc(SCc2ccc(CSc3nnc(C)c(=O)[nH]3)cc2)[nH]c1=O,?,4%,?,79µM*,-11%,-16
O=C(COc1ccc(-n2cnnn2)cc1)Nc1cccc(Cl)c1Cl,?,0%,50µM*,-6%,-32%,?
COc1ccc(C(=O)N/N=C/c2ccc(OC)c(CN3CCCc4ccccc43)c2)cc1,44%,-6%,20µM*,-3%,-20%,-6
COc1cc(C)ccc1S(=O)(=O)NC(=O)C1(C)CCN1C(=O)c1ccc(C(F)(F)F)nc1C (stereo unspecified),·,·,·,·,·,1
CCOc1ccc(-n2c(C)cc(/C=C3/C(=N)N4C(=NC3=O)SN=C4S(C)(=O)=O)c2C)cc1,7%,0%,?,40µM*,-18%,-64*
Cn1c(SCC(=O)NC2CCCC2)nnc1-c1ccccn1,-7%,-17%,30%,6%,-1%,0
O=C(NCc1ccco1)c1ccc(Cn2c(=S)[nH]c3ccccc3c2=O)cc1,95%,-17%,20µM*,?,-30%,-2
Cc1ccc2c(C(=O)CCl)c(C)[nH]c2c1,10µM*,-5%,8%,?,-8%,6
OCCNC(=S)Nc1ccc(Cl)c(Cl)c1,-11%,1%,2%,-20%,-5%,-1
OCC[N+]1(CCc2ccccc2)CCOCC1,1%,10%,·,·,5%,·
O=C(Nc1ccc2nc(-c3cccs3)c(-c3cccs3)nc2c1)N1CCCCC1,24%,-20%,·,·,-45%,·
CS(=O)(=O)N1Cc2ccccc2CC1C(=O)OCC(=O)Nc1ccc2ccccc2c1 (stereo unspecified),?,-9%,3.2µM*,?,?,·
O=C(CSCc1ccc(Cl)cc1Cl)Nc1ccccc1C(=O)Nc1ccc(C(=O)O)cc1,-3%,10%,4%,-15%,-1%,-3
COc1ccc(CC2NCCC3=CC(=O)CCC32)cc1O (stereo unspecified),56µM*,-2%,·,1%,?,·
COc1cccc(OCC(O)CN2CCC(CN3C(=O)c4cccc5cccc(c45)C3=O)CC2)c1 (stereo unspecified),-19%,28µM*,-15%,-9%,-17%,-5
